From PubChem
HP1b binding inh = inhibitors of HP1-beta chromodomain binding to methylated histone tails; AlphaScreen HP1-beta / biotin-H3K9me3 peptide binding; P83916; AID 540317; Potency, µM (titrated, usually from 114 µM), without a hit: at the highest dose activity change, negative = inhibition, most hits filed as inhibitors; 390,000 tested, 0.56% active; also: nearly all actives have a fitted effect of over 70% in size
Target sequence (P83916 whole entry, looked up): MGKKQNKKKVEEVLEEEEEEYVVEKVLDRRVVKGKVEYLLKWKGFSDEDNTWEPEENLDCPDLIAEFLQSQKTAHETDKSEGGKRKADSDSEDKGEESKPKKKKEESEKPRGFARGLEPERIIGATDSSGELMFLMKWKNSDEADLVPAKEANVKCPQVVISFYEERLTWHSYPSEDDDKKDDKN
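AlphaScreen: HP1-beta (50 nM) preformed 30 min with biotin-H3(1-18)K9me3 peptide (50 nM) in PBS pH 7.4, 0.01% Tween-20. Compound added for 30 min at RT, then streptavidin donor/nickel chelate acceptor beads (10 ug/mL) for 30 min.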
JMJD2A Tudor inh = inhibitors of human JMJD2A Tudor domain. O75164. AlphaScreen JMJD2A-Tudor / H3K4me3 peptide binding. Potency, µM (titrated, usually from 114 µM), for inactives: at the highest dose activity change, negative = inhibition, hits mostly inhibitors. 390,000 tested, 4.4% active. AID 504339; also: % is scaled to controls: 0 for no effect and ±100 for the full control effect; nearly all actives have a fitted effect of over 50% in size
PLK1 PBD block = PLK1 (human) polo-box domain binding inhibition | 360,000 tested, 2.8% active | AID 720504 | Potency, µM, without a hit: max response, negative = inhibition, usual class: inhibitors | P53350 | Plk1 PBD binding of FITC phosphopeptide, fluorescence polarization; also: series mostly up to about 57 µM; % is scaled to controls: 0 for no effect and ±100 for the full control effect; nearly all actives have a fitted effect of over 65% in size
L3MBTL1 block = L3MBTL1 (human) inhibition | Potency, µM (titrated, usually from 57.1 µM), for inactives: at the highest dose activity, negative = inhibition, actives largely listed as inhibitors | 230,000 tested, 0.66% active | AlphaScreen L3MBTL1–H3K9me1 peptide binding | Q9Y468; also: % is scaled to controls: 0 for no effect and ±100 for the full control effect; nearly all actives have a fitted effect of over 60% in size
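Displacement of a biotinylated histone H3(1-15) peptide monomethylated at Lys9 (75 nM) from L3MBTL1 (50 nM) was measured by AlphaScreen after a 30 min room-temperature compound incubation; cefsulodin titration served as intraplate control.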
VDR inhibitor = vitamin D3 receptor (human) inhibition. VDR-SRC2-3 peptide fluorescence polarization, 2 h. P11473. AID 504847. Potency, µM, without a hit: max response, negative = inhibition, hits mostly inhibitors. 400,000 tested, 0.93% active; also: % is scaled to controls: 0 for no effect and ±100 for the full control effect
Target sequence (P11473 whole entry, looked up): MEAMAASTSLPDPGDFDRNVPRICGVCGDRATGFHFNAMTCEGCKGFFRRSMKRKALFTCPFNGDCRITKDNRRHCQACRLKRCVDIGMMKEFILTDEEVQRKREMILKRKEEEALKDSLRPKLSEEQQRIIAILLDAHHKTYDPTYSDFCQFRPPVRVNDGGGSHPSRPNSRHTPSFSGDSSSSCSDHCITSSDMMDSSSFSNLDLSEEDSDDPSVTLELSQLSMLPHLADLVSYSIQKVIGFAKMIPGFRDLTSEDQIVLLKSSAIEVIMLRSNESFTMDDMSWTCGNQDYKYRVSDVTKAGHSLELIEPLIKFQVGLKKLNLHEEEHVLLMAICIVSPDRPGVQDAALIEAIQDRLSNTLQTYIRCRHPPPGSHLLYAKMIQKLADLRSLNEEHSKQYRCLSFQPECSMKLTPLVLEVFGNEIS
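The screen uses fluorescence polarization to detect compounds that interfere with recruitment of the SRC2-3 coactivator peptide to VDR; plates are read after 2 h at room temperature.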
BAZ2B block = inhibitors of human BAZ2B bromodomain; 360,000 tested, 4.4% active; Q9UIF8; Potency, µM (highest dose often 114 µM), inactives show top-dose activity change, negative = inhibition, actives largely listed as inhibitors; AlphaScreen BAZ2B-H3K14Ac peptide displacement; also: % is scaled to controls: 0 for no effect and ±100 for the full control effect; nearly all actives have a fitted effect of over 60% in size
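Multi-concentration screen (max 110 uM) measuring displacement of acetylated histone H3 peptide from BAZ2B by AlphaScreen, using 50 nM protein, 50 nM peptide and 10 ug/mL streptavidin donor plus Ni-chelate acceptor beads.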
* marks the source's active call; other numbers are inactive results; ? = inconclusive; . = not tested or not shown; ! = a repeat was not active; [ ] = another dose, or the depositor's remark. Compounds with a hit are over-represented: about 6.9% of the library has one in this group of screens. Calls follow the shape of the dose curve; as a rule, active = well fitted curve in the direction sought with a large enough effect; inconclusive = small, poorly fitted or top-dose-only effect, or another doubt; inactive = no such curve, though single readings can be large; an effect the other way counts as inactive or inconclusive. Potency is read from the fitted curve at half-maximal effect.

SMILES	HP1b binding inh	JMJD2A Tudor inh	PLK1 PBD block	L3MBTL1 block	VDR inhibitor	BAZ2B block
Oc1ccc(Br)cc1CN1CCCCCCC1	-16.2%	6.31µM*	-0.9%	.	10.2%	50.1µM*
COc1ccc(C)cc1NS(=O)(=O)c1cnc(N)nc1	31.2%[57 µM]	4.5%	.	.	-0.1%	-25.7%
O=c1[nH]c2ccc(S(=O)(=O)Nc3cc(Cl)ccc3O)cc2o1	-4.4%	?	.	.	-3.5%	39.8µM*
CSCC[C@H](N)C(=O)N[C@@H](CO)C(=O)N[C@@H](CCCN=C(N)N)C(=O)N1CCC[C@H]1C(=O)N[C@@H](C)C(=O)N[C@@H](CS)C(=O)N1CCC[C@H]1C(=O)N[C@@H](CC(N)=O)C(=O)N[C@@H](CC(=O)O)C(=O)N[C@@H](CCCCN)C(=O)N[C@@H](Cc1ccc(O)cc1)C(=O)N[C@@H](CCC(=O)O)C(=O)O	.	.	.	.	7.5%	.
CCOC(=O)CCNC(=O)CCNC(=O)C(c1ccccc1)c1ccccc1	9.4%	-1.4%	1.3%	-6.8%	1.0%	-2.1%
O=C(NC1CCCC1)c1ccccc1OCc1ccccc1	42.2%	30.1%	-2.1%	13.2%	-3.0%	-1.8%
O=C(CSc1nc2[nH]c(=O)cc(O)c2s1)Nc1nncs1	-28.5%[57 µM]	?	29.9µM*	.	-15.3%	.
Cc1ccc(/C=C(\C#N)C(=O)Nc2ccc(Br)cc2)o1	42.9%	-6.5%	.	.	4.6%	-1.7%
CCOC(=O)C1CCN(C(c2ccc(C)cc2)c2c(O)cc(C)n(CCOC)c2=O)CC1 (stereo not drawn)	39.7%[57 µM]	2.3%	.	.	-2.7%	4.7%
C#CCNC(=O)C[C@@H]1C[C@@]2(C(=O)OC)CC(C)(C)CC=C2N(Cc2ccccc2)C1=O	.	.	-3.3%	.	.	.
COc1ccc(OC)c(CCNC(=O)c2ccc3c(=O)[nH]c4c(C(=O)NC(C)C)sc(=S)n4c3c2)c1	?	56.2µM*	?	.	-24.5%	39.8µM*
Nc1ccccc1Nc1ccccc1	?	44.7µM*	-9.0%	-3.0%	5.1%	44.7µM*
COCC1=C2c3ccccc3[C@@H]3CNC(=O)C3(C(=O)OC)C[C@@H]2n2c(=O)n(-c3ccccc3)c(=O)n2C1 (stereo partly drawn)	.	.	.	.	-1.9%	.
CCCc1nnc(NC(=O)CCC(=O)N2CCN(Cc3cc(Cl)ccc3OC)CC2)s1	13.5%	-15.2%	-16.6%	.	13.3%	-33.8%
C=CCN1C(c2cccc(C(F)(F)F)c2)=CS/C1=C(/C#N)c1nnc(N2CCOCC2)n1-c1ccccc1	0.4%	50.1µM*	-12.2%	-14.9%	-27.9%	50.1µM*
CCn1c(SCC(=O)Nc2ccc(OC)c(OC)c2)nc2c(c1=O)SCC2	24.8%	-4.9%	-5.7%	.	-22.3%	-34.6%
COc1ccc(-c2sc3ccccc3c2-c2ccc(OCCN(C)C)cc2)cc1	?	35.5µM*	-6.4%	-0.2%	4.6%	.
COC(=O)c1ccc(OCC2c3cc(OC)c(OC)cc3CCN2C(=O)c2ccc(OC)cc2)cc1 (stereo not drawn)	-21.8%	-33.6%	.	.	-2.9%	?
Cn1cccc1/C=N/NC(=O)C12CC3CC(CC(C3)C1)C2	0.6%	-24.3%	-1.0%	-3.1%	-6.2%	-35.0%
CCN1CCN(Cc2ccc(NC(=O)c3ccc(C)c(NC(=O)c4ccnnc4)c3)cc2C(F)(F)F)CC1	47.1%	-14.3%	-5.0%	.	-10.3%	0.0%
O=C(Cc1ccc(-n2cccc2)cc1)N1CCN(c2ccccc2F)CC1	?	35.5µM*	1.1%	-22.6%	-1.3%	50.1µM*
CC(=Cc1ccccc1)C(=O)c1ccccc1	.	.	-1.4%	.	.	.
Cc1cc(S(=O)(=O)c2ccc(Cl)cc2)nc(S(=O)(=O)c2ccc(Cl)cc2)c1C#N	.	.	2.67µM*	.	.	.
CC1=C(Nc2ccc(C(=O)O)cc2)C(=O)c2ccccc2C1=O	-14.7%	?	?	.	-10.4%	44.7µM*
OCCCN1CCN(CCCOc2ccccc2-c2ccccc2)CC1	33.2%	-14.9%	-9.2%	-10.7%	-20.0%	-10.9%
SMILES	HP1b binding inh	JMJD2A Tudor inh	PLK1 PBD block	L3MBTL1 block	VDR inhibitor	BAZ2B block
Nc1c(C(=O)Nc2ccccc2Br)sc2nc(-c3cccs3)ccc12	37.6%	5.2%	.	.	0.2%	1.6%
NS(=O)(=O)c1ccc2c(c1)C1C=CCC1C(C1CC=CCC1)N2 (stereo not drawn)	-19.6%	?	-24.5%	.	-1.6%	50.1µM*
Cc1cccc(NS(=O)(=O)c2nnc(NC(=O)C3CCCCC3)s2)c1	34.1%	-14.8%	-5.7%	4.1%	-7.7%	6.31µM*!
COc1ccc(N2CCN(C(=O)c3oc4ccccc4c3NC(=O)Cc3ccc(OC)c(OC)c3)CC2)cc1	4.4%	?	-13.5%	.	-6.6%	?
OC(CNCC1COc2ccccc2O1)COCc1cccs1 (stereo not drawn)	-50.9%	1.58µM*	-11.5%	-3.8%	15.6%	89.1µM*
COc1cc(C(=O)/C=C/c2cccnc2)c([N+](=O)[O-])cc1OC	47.1%	-20.0%	-20.2%	4.4%	50.1µM*	6.4%
CC(=O)N1CC[n+]2c(-c3ccc(Cl)cc3Cl)csc21	28.0%	-32.5%	?	-2.9%	39.8µM*	?
CCOC(=O)N1CCN(C(=O)c2ccc3ccccc3c2)CC1	28.5%	0.7%	-4.8%	-10.5%	-16.6%	5.0%
Cc1c(CC(=O)N[C@H](C(=O)O)C(C)C)c(=O)oc2cc3c(cc12)CCC(C)(C)O3	7.8%	?	21.2µM*	.	?	5.1%
CCOc1ccc(NC(=O)Nc2cc3c(cc2N2CCCCC2)n(C)c(=O)n3C)cc1	22.8%	-18.5%	.	.	-4.2%	16.0%
COC(=O)CCCC1=CC2=C(c3ccccc3)C(=O)C(C)(OC(=O)C3CCCC3)C(=O)C2=CN1Cc1ccc2c(c1)OCO2 (stereo not drawn)	-3.3%	?	-2.1%	.	-3.7%	?
COc1cc(C(=S)N2CCCC2)ccc1OCc1ccccc1	54.0%	-13.0%	-14.2%	-4.7%	-16.5%	?
Cc1ccnc(NC(=O)/C=C/c2ccccc2[N+](=O)[O-])c1	.	.	.	-8.8%	.	56.2µM*
O=C(Nc1ccccc1C(=O)NC(Cc1ccccc1)C(=O)NC1CCCCC1)c1ccccc1 (stereo not drawn)	22.8%	-8.0%	-12.8%	0.0%	-5.7%	11.0%
CC(=O)c1sc2nc(-c3cccs3)ccc2c1N	-3.5%	25.1µM*	-22.4%	.	-3.3%	2.2%
